# The campaign covered roughly 360,000 compounds. About 25,000 (6.9%) were called active. Entries that show only a call come without a potency. Inconclusive results (about 9%) are left out. The sample holds actives, similar compounds and a random draw of the others, so the mix is not that of the screen. Calls follow the shape of the dose curve; as a rule, active = well fitted inhibition curve with a large enough effect; inconclusive = small, poorly fitted or top-dose-only effect; inactive = flat fitted curve, though single readings scatter.
# Biological target: Luciferin 4-monooxygenase (Photinus pyralis) (UniProt P08659)
# Sequence (P08659 whole entry, looked up): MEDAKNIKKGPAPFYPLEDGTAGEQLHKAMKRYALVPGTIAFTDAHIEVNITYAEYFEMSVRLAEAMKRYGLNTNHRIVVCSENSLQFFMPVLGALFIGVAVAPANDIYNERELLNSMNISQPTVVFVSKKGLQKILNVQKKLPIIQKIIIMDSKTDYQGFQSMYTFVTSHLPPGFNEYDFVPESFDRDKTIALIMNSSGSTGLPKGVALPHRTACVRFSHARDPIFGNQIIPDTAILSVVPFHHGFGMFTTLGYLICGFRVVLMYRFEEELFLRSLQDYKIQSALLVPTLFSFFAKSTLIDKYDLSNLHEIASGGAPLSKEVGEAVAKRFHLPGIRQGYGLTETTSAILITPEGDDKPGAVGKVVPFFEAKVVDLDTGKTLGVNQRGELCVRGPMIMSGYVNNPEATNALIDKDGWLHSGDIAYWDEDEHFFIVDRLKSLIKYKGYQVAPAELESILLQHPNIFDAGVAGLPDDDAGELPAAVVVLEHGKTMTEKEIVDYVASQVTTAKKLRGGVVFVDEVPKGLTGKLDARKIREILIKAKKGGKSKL
# Test: qHTS profiling assay for firefly luciferase inhibitor/activator using purifed enzyme and Km concentrations of substrates (counterscreen for miR-21 project); also: nearly all actives have a fitted effect of over 55% in size
# Conditions: purified FLuc, luminescence inhibition; series mostly up to 57.5 µM
# Method in brief: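 Biochemical qHTS of compounds, final roughly 60 µM downward over six points, against 10 nM purified firefly luciferase using Km concentrations of substrates (10 uM D-luciferin, 10 uM ATP) in Tris acetate pH 7.5 buffer; luminescence output.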
# Potency is read from the fitted curve at half-maximal effect.
row,SMILES,Potency
1,COc1cc(CNC(=O)c2cc3n(n2)CCCN(Cc2cccc(F)c2)C3=O)cc(OC)c1OC,inactive
2,Cc1ccc(C)c(NC(=O)Cn2ccn(-c3ccc(F)cc3)c(=O)c2=O)c1,inactive
3,COc1ccccc1-c1oc2ccccc2c1C#CCCCCO,inactive
4,Cc1ccnc(Nc2nc3ccccc3s2)n1,1.9 µM (active)
5,Cc1ccc(Cl)cc1NC(=O)COC(=O)CC(C)(C)C,inactive
6,Cc1cc(-n2nc(C)cc2C)n2nc(C)c(-c3ccccc3)c2n1,inactive
7,CC(=O)Oc1ccc(-c2nc3c(C)cccc3c(=O)o2)cc1,inactive
8,Cc1ccc(F)cc1S(=O)(=O)N1CCC(c2nc3ccccc3s2)CC1,inactive
9,COc1ccc(S(=O)(=O)c2cn(C)c3cc(N4CCCCC4)c(F)cc3c2=O)cc1,inactive
10,Cc1c(C(=O)N(C)C)sc2c1c(=O)n(-c1ccc(F)cc1)c(=O)n2CC(=O)N(C)c1ccccc1,inactive
11,Cc1cccc(CNC(=O)c2cnc3sc(N4CCCCC4)nn3c2=O)c1,inactive
12,CN1CCN(/N=C2/C(=O)Nc3ccc([N+](=O)[O-])cc32)CC1,inactive
13,CCc1nc2c(cnn2-c2ccc(C)cc2)c(=O)n1-c1ccc(C)cc1,inactive
14,O=C(CNC(=O)c1cccnc1)N/N=C/c1cc(Br)c(O)c(Br)c1,inactive
15,CCOCc1nnc(NC(=O)CSc2ccc(C)cc2)s1,inactive
16,CCC(=O)Nc1ccc2nn(-c3ccc(F)cc3)nc2c1,1.35 µM (active)
17,CCOC(=O)N/N=C/c1cccnc1,inactive
18,O=C(Nc1ccc(C2CC2(Cl)Cl)cc1)c1cccc([N+](=O)[O-])c1 (configuration not stated),12 µM (active)
19,Cc1ccc(C(=O)OCc2nc(N)nc(Nc3ccccc3C)n2)cc1,inactive
20,CCN(CC(=O)Nc1ccc(OC)cc1)C(=O)c1ccc(=O)n(Cc2ccccc2)n1,inactive
21,CCC1=Nc2cc(C(=O)NCCCOC(C)C)ccc2Sc2ccc(C)cc21,inactive
22,O=C(Nc1ccccc1)Nc1ccccc1C(=O)NCc1ccco1,15.1 µM (active)
23,Cc1ccc(N2CC(C(=O)Nc3ccc(N(C)C)cc3)CC2=O)cc1Cl (configuration not stated),inactive
24,O=C(c1ccc(Oc2ccc(Cl)cc2)c([N+](=O)[O-])c1)N1CCCC1,inactive
25,COc1ccc(C2/C(=C(/O)c3ccccc3)C(=O)C(=O)N2C)c(OC)c1 (configuration not stated),inactive
26,CCn1c(SCc2ccccc2)nc2c(c1=O)SCC2,inactive

row,SMILES,Potency
1,Cc1ccc(S(=O)(=O)N2CCCCC2)cc1C(=O)N1CCN(CCO)CC1,inactive
2,Cc1c(NS(=O)(=O)c2ccc(Cl)cc2)c(=O)n(-c2ccccc2)n1C,inactive
3,O=C(CSc1ccc(-c2ccc(Br)cc2)nn1)NCC1CCCO1 (configuration not stated),15.1 µM (active)
4,O=C(O)c1cccc(NC(=O)c2cc(-c3cccc(Cl)c3)nc3ccccc23)c1,16.9 µM (active)
5,O=C(Nc1ccccc1N1CCN(c2ccccc2)CC1)c1cccc(F)c1,inactive
6,COc1cccc(N2CCN(C(=O)CCCCCn3c(=O)[nH]c4ccccc4c3=O)CC2)c1,inactive
7,COc1cc(OC)c(C2C=C(C(=O)O)Nc3ncnn32)cc1OC (configuration not stated),inactive
8,FC(F)(F)c1cc(Nc2nc3ccccc3c3nncn23)ccc1Cl,inactive
9,CCn1c2ccccc2c2cc(CC(N)=O)ccc21,inactive
10,Oc1ccccc1-c1nc2ccc(Cl)cn2c1Nc1ccc2c(c1)OCCO2,inactive
11,CCCCC12CN3CC(C)(CN(C1)C3c1ccc(O)c(OC)c1)C2=O (configuration not stated),inactive
12,Cc1cc(Cl)ccc1OCc1nc(-c2ccncc2)no1,10.7 µM (active)
13,CCOC(=O)c1ccc(CS(=O)c2ccc(Cl)cc2)o1 (configuration not stated),inactive
14,Cc1c(C(=O)Nc2cccc(-c3nnc4n3CCCCC4)c2)oc2ccccc12,19 µM (active)
15,CC1=NNC(=O)C1CCC(=O)N/N=C\c1cccc(Cl)c1 (configuration not stated),inactive
16,COc1cc2c(cc1OC)CN(C(C)C(=O)Nc1cccc(S(=O)(=O)N3CCOCC3)c1)CC2 (configuration not stated),inactive
17,CN(CC(=O)Nc1ccc(Cl)c(C(F)(F)F)c1)C(=O)CCC(=O)c1ccccc1,inactive
18,COc1ccc(C(C)(C)C)cc1NC(=O)CCN1C(=O)C2CCCCC2C1=O (configuration not stated),inactive
19,C/C(=N\NC(=O)c1ccccc1F)c1ccccn1,2.39 µM (active)
20,Cc1cc(C)cc(NS(=O)(=O)c2cc3c(cc2C)NC(=O)CO3)c1,inactive
21,O=C(Nc1cccnc1Cl)c1cc(-c2cccc(Cl)c2)on1,inactive
22,OCCNc1nc(Nc2ccc(Cl)c(Cl)c2)nc2ccccc12,6.01 µM (active)
23,CC(=O)Cn1cnc2c(cnn2-c2ccccc2)c1=O,inactive
24,COc1cc(C)c(Cl)cc1S(=O)(=O)n1ccnc1,inactive
25,COCC(=O)N=Nc1c(O)[nH]c2ccccc12,inactive
26,O=C(N/N=C/c1ccc(Cl)c(Cl)c1)c1ccc2nc[nH]c2c1,13.5 µM (active)

row,SMILES,Potency
1,COc1ccc(OCc2cccc(C(=O)N3CCCC3)c2)cc1,8.49 µM (active)
2,CN1CCN(CC(=O)Nc2sc3c(c2C#N)CCC(C(C)(C)C)C3)CC1 (configuration not stated),inactive
3,CCC1=[N+]([O-])C(C)(/C(C)=N\O)N(O)C1(C)C (configuration not stated),inactive
4,O=C(NNC(=O)c1ccco1)Nc1ccccc1,inactive
5,Cc1cc(C)c(-c2n[nH]c3c2C(c2ccccc2F)N(CCO)C3=O)c(O)c1 (configuration not stated),inactive
6,CCCCOc1ccc(Cn2c(=O)oc3ccc(C)cc32)cc1OC,inactive
7,CCc1ccc2oc(-c3ccc(N)cc3)nc2c1,0.19 µM (active)
8,Cc1cccc(NC(=O)c2ccc(F)c(S(=O)(=O)N(C)C3CCCCC3)c2)c1,inactive
9,CCc1ccc(NC(=O)CN2C(=O)C(c3ccccc3)=NC23CCCCCC3)cc1,inactive
10,Cc1cc(-c2ccc(C)c(S(=O)(=O)N3c4ccccc4CC3C)c2)on1 (configuration not stated),inactive
11,CS(=O)(=O)N(CC(=O)N1CCOCC1)c1ccc2c3c(cccc13)CC2,inactive
12,Nc1nnn(CC(=O)N/N=C/c2ccccc2)n1,inactive
13,O=C(c1cn(-c2ccccc2)nc1-c1cccnc1)N1CCN(S(=O)(=O)c2ccccc2F)CC1,inactive
14,COc1ccc(C)cc1Nc1nc2ccccc2c2nnc(C)n12,inactive
15,CC(C)Cn1cnc2c1c(=O)n(CC(O)c1ccccc1)c(=O)n2CC(C)C (configuration not stated),inactive
16,O=C(CSc1nnc(-c2ccccc2F)o1)Nc1cccc(C(F)(F)F)c1,inactive
17,COc1ccc(N(CC(=O)Nc2cccc3ccccc23)S(C)(=O)=O)c(OC)c1,inactive
18,O=C(Cc1cccs1)N/N=C/c1ccc(OCc2ccccc2)cc1,inactive
19,CCCCN1Cc2c(nc3cc(-c4ccccc4)[nH]n3c2=O)C1=O,19 µM (active)
20,Cc1ccc(Cn2c(=O)n(Cc3nc(-c4ccccc4)no3)c(=O)c3cc4c(cc32)OCO4)cc1,inactive
21,CCOc1ccc(-c2nnn(CC(=O)N3CCN(c4ccc(OC)cc4)CC3)n2)cc1OCC,inactive
22,COC(=O)CCc1sc(Nc2ccc(Br)cc2)nc1-c1ccc(OC)cc1,inactive
23,Cc1ccc(-c2cc(C(=O)NCc3cn(C)nc3C)c3cc(Br)ccc3n2)cc1,1.9 µM (active)
24,COc1ccc2c(-c3ccccc3)cc(SCC(=O)N(C)C3CCS(=O)(=O)C3)nc2c1 (configuration not stated),inactive
25,Cc1ccnc(NC(=O)c2ccco2)n1,inactive
26,Cc1nc2ccccc2c(=O)n1NC(=O)c1ccc(Cl)c([N+](=O)[O-])c1,inactive

row,SMILES,Potency
1,O=C(Cc1c[nH]c2ccccc12)N/N=C/c1cccc(F)c1,inactive
2,CCC(C(=O)Nc1cc(OC)ccc1OC)n1c(=O)c(C(F)(F)F)nc2ccccc21 (configuration not stated),inactive
3,COc1ccc(CCN2C(=O)N(c3cccc(OC)c3)C(=O)C2CC(=O)Nc2ccccc2)cc1 (configuration not stated),inactive
4,CCc1ccc2ncc3c(-c4ccc(C)cc4)nn(CC(=O)NCc4ccccc4)c3c2c1,inactive
5,Cc1ccc(OCCCCc2c(C)n[nH]c2C)cc1,inactive
6,COc1cc(OC)cc(-c2c(-c3cccs3)c3cc(-c4ccc(OC)cc4F)ccc3n2C)c1,inactive
7,COc1ccc(-c2nnc(SCC(=O)c3cccs3)o2)c(OC)c1,2.39 µM (active)
8,Cc1cccc(C)c1NC(=O)COC(=O)c1c(C)nn(-c2ccccc2)c1C,inactive
9,COc1cc(NC(=O)c2nn(-c3ccc(C)cc3)c(=O)c3c2c2ccccc2n3C)cc(OC)c1OC,inactive
10,Cc1cccc(Cc2c(C)nc3nc(SCc4ccccc4Cl)nn3c2C)c1,inactive
11,COc1ccc(-n2ccnc(NCCc3ccc(Cl)cc3)c2=O)cc1OC,inactive
12,CCOc1ccccc1/C=N/NC(=O)CNC(=O)COc1ccccc1,inactive
13,O=C(CCc1ccccc1)Nc1cccc(-c2nnc(-c3ccco3)o2)c1,inactive
14,Cc1ccc(Cl)cc1NC(=O)c1ccccn1,16.9 µM (active)
15,OC(c1ccccc1)C(CN1CCOCC1)c1ccccc1 (configuration not stated),inactive
16,Cc1cccc(NC(=S)NC(=O)c2ccc(Br)o2)c1,19 µM (active)
17,O=S(=O)(c1ccc2nc(NCc3ccccc3Cl)ccc2c1)N1CCCCC1,inactive
18,COc1ccc(C2=CC(c3cccc(OC)c3)n3nnnc3N2)cc1 (configuration not stated),inactive
19,COC(=O)C1=CO[C@@H](O[C@@H]2O[C@H](CO)[C@@H](O)[C@H](O)[C@H]2O)C2C1C[C@H](O)[C@@H]2C (some centres not stated),inactive
20,COCCn1c(C)cc(C(=O)COC(=O)CNC(=O)c2ccco2)c1C,inactive
21,O=C(NCc1cn2ccsc2n1)Nc1cccc(Cl)c1,inactive
22,COc1ccc2c(c1)C(c1cccs1)=NNC(c1cccnc1)=N2,inactive
23,CC(C)Cc1nc(Nc2ccc(S(=O)(=O)N3CCCC3)cc2)c2nnn(Cc3ccccc3)c2n1,inactive
24,c1csc(-c2cn3c(n2)SCC3)c1,inactive
